Results on 40 molecules are retold here after PubChem BioAssay (NCATS).

Results filed as inconclusive are left out. Entries that show only a call come without a potency. Calls of active or inactive are those of the source. Calls come from the whole dose curve; as a rule, active = well fitted inhibition curve with a large enough effect; inconclusive = small, poorly fitted or top-dose-only effect; inactive = flat fitted curve, though single readings scatter.
Potency is the fitted concentration of half-maximal effect.

The experiment deals with Dual specificity protein kinase CLK4 (Homo sapiens) (UniProt Q9HAZ1). The experiment can be described thus: qHTS Assay for Inhibitors of CDC-like Kinase 4 (ADP-FP Assay) (AID 1795). Note: nearly all actives have a fitted effect of over 60% in size. The following applies: Transcreener ADP fluorescence polarization; series mostly up to 50 µM. The method, then: NIH Molecular Libraries Probe Production Centers Network [MLPCN] NIH Chemical Genomics Center [NCGC] MLPCN Grant: 1R03MH084827-01 Assay Submitter (PI): Tom Misteli NCGC Assay Overview: Clk4 (Invitrogen cat # PV3839) was assayed using ATP and the RS repeat peptide (AnaSpec cat # 61722) as substrates using Transcreener (trade mark), a competitive fluorescence polarization (FP) assay. For the present assay, we used the Orange TranscreenerTM ADP2 (BellBrooks Labs, Madison, Wis) detection system to monitor ADP production in the kinase reaction. […] This allows the ADP tracer to freely rotate leading to a decrease in the observed FP value. The amount of ADP produced can then be calculated using a calibration curve. The positive control for the assay was TG003 (Sigma-Aldrich, cat # 300801-52-9) which is a Clk4 inhibitor [2].
Sequence of Dual specificity protein kinase CLK4 (Homo sapiens) (Q9HAZ1 whole entry, looked up): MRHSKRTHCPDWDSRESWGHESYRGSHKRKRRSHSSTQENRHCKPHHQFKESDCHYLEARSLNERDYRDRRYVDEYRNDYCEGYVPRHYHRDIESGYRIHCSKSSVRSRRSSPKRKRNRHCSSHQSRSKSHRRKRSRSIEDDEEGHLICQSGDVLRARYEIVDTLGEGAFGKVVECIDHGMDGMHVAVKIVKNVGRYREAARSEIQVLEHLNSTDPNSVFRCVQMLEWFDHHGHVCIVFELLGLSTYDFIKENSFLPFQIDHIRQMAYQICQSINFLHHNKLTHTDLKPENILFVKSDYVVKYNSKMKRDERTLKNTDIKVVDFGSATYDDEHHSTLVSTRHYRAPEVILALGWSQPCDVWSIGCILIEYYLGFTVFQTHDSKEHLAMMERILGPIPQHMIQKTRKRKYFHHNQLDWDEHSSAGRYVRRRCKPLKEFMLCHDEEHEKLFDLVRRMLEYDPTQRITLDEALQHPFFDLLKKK
NCGC Assay Protocol Summary: Two uL/well of substrate-buffer solution (100 uM RS peptide, 1 uM ATP, 25 mM Tris pH7.5, 10 mM MgCl2, 0.5 mM EGTA, 2.5 mM DTT, 0.01% Triton X-100 final concentration) was dispensed into 1,536-well assay plates (Greiner, solid black medium-binding plates) with Aurora Discovery BioRAPTR Flying Reagent Dispenser (FRD; Beckton-Dickenson). Using a Kalypsys pin tool equipped with a 1,536-pin tool, 23 nL of compound solution was transferred to the assay plate. Two uL/well Clk4-buffer solution (6.25 nM Clk4, 25 mM Tris pH 7.5, 10 mM MgCl2, 0.5 mM EGTA, 2.5 mM DTT, 0.01% Triton X-100, final concentration) was then added using the FRD yielding a total kinase reaction volume of 4 uL/ well. Then 4 uL/well of detection mixture (4 nM orange fluorescent tracer, 1 ug/mL ADP antibody, final concentration) was then added after an hour and the polarization signal was measured using the EnVision plate reader (PerkinElmer, Waltham, MA) after 30 min of room temperature incubation using the following filters and program settings: BODIPY TMR FP dual Enh mirror (barcode 682); BODIPY-TMR 531 (barcode 105) excitation; BODIPY-TMR FP P/S polarized 595 nm filters (barcodes 210 and 211, respectively); 100% light; 150 flashes; 1.35 G-factor; Detector gains were 685 for the 1st detector; 630 for the 2nd detector.
(Quantitative high-throughput screening tests each substance at several concentrations.)
As to `COc1ncc2nc(C)c(=O)n(-c3ccccc3)c2n1`, the Potency entry was “inactive”.

As to `Cn1cc(-c2nc3cnc(N4CCNCC4)nc3n(Cc3ccc(F)cc3)c2=O)c2ccccc21`, the Potency entry is “inactive”.

As to `O=c1c(-c2cc(F)cc(F)c2)nc2cncnc2n1Cc1ccccc1Cl`, the Potency entry is “inactive”.

For `COc1ccc(CNc2ccnc(-c3ccoc3)n2)c(OC)c1`, the Potency entry was “inactive”.

With `COc1ccc(CNc2ncnc3ccc(-c4ccc(C(=O)N(C)C)cc4)cc23)c(OC)c1`, the Potency entry was “inactive”.

For the molecule `CN(C)C(=O)c1ccc(-c2ccc3ncnc(N4CCNCC4)c3c2)cc1`, the Potency result was “inactive”.

Take `COCCn1c(=O)c(C)nc2cnc(N3CCOCC3)nc21`: the Potency entry is “inactive”.

For the molecule `COc1ccc(-c2nc3cnc(OC)nc3n(C[C@H]3CCCO3)c2=O)cc1`, the Potency entry was “inactive”.

Consider `COc1ccc(CNc2ncnc3ccc(-c4ccc(N(C)C)cc4)cc23)c(OC)c1`, for which the Potency result was “inactive”.

For `COCCn1c(=O)c(CCc2ccccc2)nc2cnc(Nc3ccccc3)nc21`, the Potency result was “inactive”.

Take `COc1ccc2[nH]cc(CCNc3cc(-c4c(C)noc4C)ncn3)c2c1`: the Potency entry was “inactive”.

Regarding `Cn1c(=O)c(-c2ccc(Cl)cc2)nc2cnc(OCc3ccccc3)nc21`, the Potency result was “inactive”.

In the case of `O=c1c(-c2cc(F)cc(F)c2)nc2cnc(N3CCNCC3)nc2n1Cc1ccc(F)cc1`, the Potency result is “inactive”.

As to `COc1ccc(Oc2ncc3nc(-c4ccc(F)cc4)c(=O)n(Cc4cccs4)c3n2)cc1`, the Potency entry was “inactive”.

As for `CN(C)c1ncc2nc(-c3ccc(F)cc3)c(=O)n(-c3ccccc3)c2n1`, the Potency entry is “inactive”.

With `O=c1c(-c2ccccc2)nc2cnc(N3CCOCC3)nc2n1Cc1cccs1`, the Potency result was “inactive”.

For the molecule `O=c1c(-c2ccc(F)cc2)nc2cncnc2n1-c1ccccc1`, the Potency entry is “inactive”.

Take `Clc1ccccc1-c1nc(NCCN2CCOCC2)c2ccccc2n1`: the Potency result is “inactive”.

Regarding `COc1ccccc1-c1cncnc1Nc1ccccc1`, the Potency result was “inactive”.

Turning to `CN(C)c1ncc2nc(-c3ccccc3)c(=O)n(Cc3cccs3)c2n1`, the Potency entry was “inactive”.

Regarding `c1cncc(-c2cc(-n3ccnc3)ncn2)c1`, the Potency was 501 nM (active).

Consider `COCCn1c(=O)cnc2cnc(Oc3cccc(Cl)c3)nc21`, for which the Potency result is “inactive”.

On to `N#Cc1cccc(-c2ccc3ncnc(NC4CCNCC4)c3c2)c1`, for which the Potency was 14100 nM (active).

`COc1cccc(-c2cncnc2NCc2cnc(C)cn2)c1`: the Potency result is “inactive”.

Turning to `COc1cccc(-c2cncnc2NCc2cccs2)c1`, the Potency result was “inactive”.

For `COc1cccc(Cn2c(=O)c(C)nc3cnc(Nc4cccc(OC)c4)nc32)c1`, the Potency result is “inactive”.

With `N#CCCn1c(=O)c(-c2ccc(Cl)cc2)nc2cnc(N3CCNCC3)nc21`, the Potency entry was “inactive”.

With `COc1ccc2[nH]cc(CCNc3ncnc4ccc(-c5c(C)noc5C)cc34)c2c1`, the Potency is 3980 nM (active).

On to `CCNc1ncc2nc(-c3ccc(Cl)cc3)c(=O)n(-c3ccc(OC)cc3)c2n1`, for which the Potency entry was “inactive”.

As to `O=c1c(-c2cccc(Cl)c2)nc2cncnc2n1C1CC1`, the Potency entry was “inactive”.

As for `CNc1ncnc2ccc(-c3ccc4c(c3)OCO4)cc12`, the Potency was 355 nM (active).

With `COc1cccc(Nc2ncc3ncc(=O)n(C)c3n2)c1`, the Potency is 708 nM (active).

With `COc1ncc2nc(-c3cn(C)c4ccccc34)c(=O)n(C[C@H]3CCCO3)c2n1`, the Potency entry is “inactive”.

In the case of `COc1ccccc1-c1cncnc1N1CCN(C)CC1`, the Potency entry was “inactive”.

As for `COCCn1c(=O)c(-c2ccc(OC)cc2)nc2cnc(OCc3ccccc3)nc21`, the Potency result is “inactive”.

As for `CN(C)c1ccc(-c2cncnc2Nc2ccccc2)cc1`, the Potency result was “inactive”.

Consider `COCCn1c(=O)c(-c2ccc(Cl)cc2)nc2cnc(N3CCNCC3)nc21`, for which the Potency entry is “inactive”.

For the molecule `Cc1nc2cnc(Oc3cccc(Cl)c3)nc2n(C2CC2)c1=O`, the Potency result was “inactive”.

Regarding `CN(C)c1ncc2nc(-c3cccs3)c(=O)n(CCc3ccccc3)c2n1`, the Potency entry is “inactive”.

Take `COc1ccc2[nH]cc(CCNc3ncnc4ccc(-c5ccc6c(c5)OCO6)cc34)c2c1`: the Potency is 70.8 nM (active).
